Assay results reported in PubChem BioAssay AID720582 (The Scripps Research Institute Molecular Screening Center, 2013).
In all, about 370,000 compounds went through this assay and about 2,300 (0.62%) were called active. Shown is part of a subset that was picked to be rich in actives. A number with no mark means an inactive call.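 Rule for the calls: active = inhibition above a per-campaign cutoff equal to the mean of compounds falling between control-based bounds plus 3 SD (cut at about 20% in these data); inactive = the rest.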

The compounds below were run against Disintegrin and metalloproteinase domain-containing protein 10 (Homo sapiens) (UniProt O14672) (assay: human ADAM10 inhibitors, primary screen, biochemical, QFRET, HTS (AID 720582;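 note: 0% = DMSO wells while the 100% control is not disclosed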)). Conditions: recombinant ADAM10, EDANS/DABCYL FRET peptide cleavage, 3 h; at 7 µM; hits give high values.
Disintegrin and metalloproteinase domain-containing protein 10 (Homo sapiens), sequence (O14672 214-748 limits assumed): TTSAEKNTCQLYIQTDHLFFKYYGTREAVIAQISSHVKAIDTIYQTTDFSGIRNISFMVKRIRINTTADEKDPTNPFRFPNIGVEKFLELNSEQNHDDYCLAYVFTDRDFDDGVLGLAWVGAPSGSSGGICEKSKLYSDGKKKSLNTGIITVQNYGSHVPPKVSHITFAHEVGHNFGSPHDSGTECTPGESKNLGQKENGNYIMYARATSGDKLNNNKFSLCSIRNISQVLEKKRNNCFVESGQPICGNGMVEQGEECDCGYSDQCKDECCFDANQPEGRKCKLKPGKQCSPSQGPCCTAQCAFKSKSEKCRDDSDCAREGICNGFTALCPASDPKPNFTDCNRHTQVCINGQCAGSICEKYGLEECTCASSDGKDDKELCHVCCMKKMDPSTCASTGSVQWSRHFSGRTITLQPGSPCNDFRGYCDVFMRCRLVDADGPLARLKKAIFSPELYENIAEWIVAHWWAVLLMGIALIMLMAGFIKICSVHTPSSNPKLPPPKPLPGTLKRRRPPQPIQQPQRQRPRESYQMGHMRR

In order of rising inhibition:
1. COc1ccccc1OCCOc1ccc(/C=C2\C(=N)N3N=C(C)SC3=NC2=O)cc1  -72.1%
2. CCCSc1nc(NCc2ccco2)c2c3c(sc2n1)COC(C)(CC)C3 (stereo unspecified)  -57.9%
3. CCOC(=O)Cn1c(SC)nc2sc3c(c2c1=O)CC(C)(C)OC3  -52.7%
4. Cc1ccccc1NC(=O)C1CCN(c2ncccn2)CC1  -49.2%
5. FC(F)(F)c1cccc(Cn2ccc3ccc(-c4ccc5ccn(Cc6ccccc6)c5c4)cc32)c1  -38.5%
6. COc1ccc(/C=C/C(=O)OCC(=O)N2CCN(S(=O)(=O)c3ccc(C)cc3C)CC2)cc1OC  -21.9%
7. CC(=O)OC12CCCN(C1)/C(=C/c1ccncc1)C2 (stereo unspecified)  -16.8%
8. O=C(COC(=O)Cc1ccc(Br)cc1)Nc1ccc(N2CCOCC2)cc1  -15.2%
9. CC(C)c1ccc(S(=O)(=O)N2CCN(C(C)C(=O)NC3CCCC3)CC2)cc1 (stereo unspecified)  -11.6%
10. CN(CCO)c1cccc2c1S(=O)(=O)N(Cc1cn(Cc3ccc(C(F)(F)F)cc3)nn1)Cc1ccccc1O2  -6.76%
11. C#CCN(C[C@@H]1[C@@H](OC(=O)NC2CC2)[C@@H](OC(=O)NC2CC2)Cn2c(=O)ccc(=O)n21)S(=O)(=O)c1ccc(C)cc1  -5.52%
12. O=C(NCCC1=CCCCC1)C1CCN(S(=O)(=O)c2ccc(Cl)s2)CC1  -5.18%
13. COc1cccc(NC(=O)C2c3cc(OC)c(OC)cc3C(=O)N(C)C2c2cccnc2)c1 (stereo unspecified)  -5.09%
14. COc1ccc(-n2c(SCC(=O)Nc3ccc(C)c(Cl)c3)nc3ccccc3c2=O)cc1  -4.98%
15. COc1ccc(C2=NN(C(=O)CSc3nc(=O)n4ccc(C)cc4n3)C(c3ccc(C)cc3)C2)cc1 (stereo unspecified)  -4.74%
16. Cc1ccc(S(=O)(=O)N2C[C@]3(O)C[C@@H]4C(=O)N(c5ccccc5)C(=O)[C@@H]4C[C@]3(OC(=O)NC3CC3)C2)cc1  -2.91%
17. COc1ccc(C2CC(c3ccccc3)=NN2C(=O)c2ccc(Cl)c([N+](=O)[O-])c2)cc1 (stereo unspecified)  -1.55%
18. COc1ccnc(NC(=S)N2CCN(c3ncc(C(F)(F)F)cc3Cl)CC2)c1  -1.47%
19. Cc1cnc(C(=O)OCC(=O)NCCCc2ccccc2)cn1  -1.14%
20. CCOc1ccc(/C=N/NC(=O)C(C)Sc2ccccn2)cc1OCC (stereo unspecified)  -1%
21. COc1cccc(CNC(C)C(=O)Nc2ccc(S(=O)(=O)N3CCCC3)cc2)c1 (stereo unspecified)  -0.95%
22. Cc1ccc(Cn2cc(COC(=O)N(C)Cc3ccccc3)nn2)cc1  -0.56%
23. Cc1ccc(S(=O)(=O)N2CCN(C(=O)COC(=O)CNC(=O)c3ccc(C(C)(C)C)cc3)CC2)c(C)c1  -0.12%
24. COC(=O)[C@]12C[C@H](CC(=O)N3CCOCC3)C(=O)N(Cc3ccc(Cl)cc3Cl)C1=C[C@H](COCc1ccccc1)O[C@@H]2C  0.45%
25. CCOc1ccccc1-c1cc(C(=O)N/N=C(\C)c2cccnc2)c2ccccc2n1  0.58%
26. COc1ccnc(C(=O)N2CCC(Oc3cccnc3)CC2)c1  1.62%
27. Cc1ccc(Cn2cc(CN3[C@@H](CC(C)C)COc4ccc(Cl)cc4S3(=O)=O)nn2)cc1  2.6%
28. COc1cc(NC(=O)COC(=O)c2cnc(C)cn2)c(C)cc1[N+](=O)[O-]  2.74%
29. CSc1ccccc1NC(=O)Cc1ccc(Br)cc1  2.92%
30. CCOC(=O)[C@]12CCCC3=C1N(CCC3)C(=O)[C@@H](CC(=O)NCC13CC4CC(CC(C4)C1)C3)C2  3.03%
31. COc1ccc(OCCn2ccnc2C)cc1  3.1%
32. O=C1C(=O)N(Cc2ccc(-c3ccsc3)cc2)c2ccc(OC(F)(F)F)cc21  3.17%
33. COCC(=O)N[C@@H]1C[C@@H]2O[C@@H](CO)CC[C@@H]2O[C@@H]1CCc1ccc(-c2ccccc2)cc1  4.87%
34. Oc1ccc(/C=C/c2c(F)cccc2F)c2cccnc12  5.02%
35. Cc1cccc(NC(=O)C[C@H]2CC[C@H]3[C@@H](COc4ccc(NC(=O)Nc5ccccc5)cc4C(=O)N3C)O2)c1  5.56%
36. CCOC(=O)c1cccc(NC(=O)CN(C)S(=O)(=O)c2ccc(-c3cocn3)s2)c1  8.22%
37. FC(F)(F)c1cccc(NC(=S)OC2CCC23CCC(c2ccccc2)CC3)c1 (stereo unspecified)  10.3%
38. O=C(CSc1nc2ccccc2n1Cc1ccccc1)NNC(=S)Nc1ccccc1  12.5%
39. O=C(CSc1nnc(-c2ccccc2)n1Cc1ccco1)Nc1ccccc1-c1ccccc1  15%
40. COc1cccc(NC(=O)C/C(C)=N/NC(=O)C2CCCCC2)c1  15.3%

In the case of `COc1ccc(OCCCn2cccc2/C=C2/C(=N)N3OC(C)=CC3=NC2=O)cc1`, the inhibition is reported as 24.4% (active).
For `CC(C)Oc1ccc(CC(=O)NNC(=S)Nc2ccc(Br)cc2)cc1`, the inhibition was 23.5% (active).
With `CCOc1cc(/C=N/NC(=O)c2cc(-c3ccccc3)nc3ccccc23)ccc1O` the inhibition was 22.1% (active).
For `CCC1(C)Cc2c(sc3nnn(CC(=O)Nc4ccc(Cl)cc4)c(=O)c23)CO1` (stereo unspecified), the inhibition was 20.1% (active).
For `COc1ccc(C2CC(c3ccccc3)=NN2C(=O)COC(=O)COc2ccccc2)cc1` (stereo unspecified), the inhibition was 20.3% (active).
With `COc1ccc(S(=O)(=O)N2CCN(C(C)C(=O)Nc3ccc(C(C)C)cc3)CC2)cc1` (stereo unspecified) the inhibition was 26.6% (active).
For `Cc1ccc(S(=O)(=O)N2CCN(C(=O)COC(=O)c3c(C)cc(C)cc3C)CC2)c(C)c1`, the inhibition was 23.9% (active).
`CC1(Cc2cccc(C#N)c2)C(=O)Nc2ccc(-c3cccc(C(F)(F)F)c3)cc21` (stereo unspecified) was tested, and the inhibition was 33.6% (active).
`C#CCN(C[C@H]1[C@H](OC(=O)NC2CCCC2)[C@H](OC(=O)NC2CCCC2)C[C@H]2C(=O)N(c3ccccc3)C(=O)[C@@H]12)S(=O)(=O)c1ccc(C)cc1` was tested, and the inhibition was 29.4% (active).
For `Cc1cnc(C(=O)OCc2c(C)cc(C(C)(C)C)cc2C)cn1`, the inhibition was 21.7% (active).
`COc1cccc(NC(=O)C2C(c3ccccc3)C2(Cl)Cl)c1` (stereo unspecified) was tested, and the inhibition was 19.8% (active).
